Data taken from PubChem BioAssay AID504832 (National Center for Advancing Translational Sciences (NCATS), 2011).
Several values for one entry are separate records, joined by “and”; a condition that tells them apart may be missing. Identical values can stand only once. Out of some 310,000 compounds screened, about 18,000 (5.8%) were called active. About 22% were inconclusive and are not listed. The call rests on the fitted dose curve; in most records, active means well fitted inhibition curve with a large enough effect; inconclusive means small, poorly fitted or top-dose-only effect, or another doubt; inactive means no such curve, though single readings can be large or run the other way. The list comes from a sample in which actives are over-represented; it also holds similar structures and randomly drawn compounds. Where a call stands in place of a potency, no number is given. Some compounds were tested as several samples or in several runs, with calls that do not always agree.

Assay: Primary qHTS for delayed death inhibitors of the malarial parasite plastid, 48 hour incubation
Settings: P. falciparum luciferase growth in erythrocytes; series mostly up to 28.7 µM
In short: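 First compound was added to culture medium, then infected red cells at 0.1% parasitemia and 2% hematocrit (final). After incubation at 37 C under 5% CO2, luciferase detection reagent was dispensed and light output recorded.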
Potency means the concentration at half of the fitted maximal effect.

Row | Structure (SMILES) | Potency
1 | CN(C(=O)CC1C(=O)NCCN1Cc1ccc(F)cc1Cl)C1CCCCC1 (stereo not drawn) | 11.7 µM (active)
2 | CCN1C(=O)[C@@H]2[C@@H](c3ccc(-c4ccccc4)cc3)N3CCCC[C@@]3(C(=O)OC)[C@@H]2C1=O | 9.28 µM (active)
3 | CC(C)=CCN1CCN(CCCc2ccccc2)CC1CCO (stereo not drawn) | inactive
4 | COc1ccc(N(CC(=O)Nc2ccc(C)cc2C)S(=O)(=O)c2ccccc2[N+](=O)[O-])c(OC)c1 | 9.28 µM (active)
5 | O=C(NCCc1ccc(F)cc1)c1n[nH]c2ccccc12 | inactive
6 | O=C(O)Cc1sc(-c2ccccc2)nc1-c1cccs1 | inactive
7 | COc1ccccc1CNS(=O)(=O)c1c(C)[nH]c(C)c1C(=O)N1CCCCC1 | inactive
8 | CCN(C(=O)CSc1ncnc2c1cnn2-c1ccccc1)C1CCS(=O)(=O)C1 (stereo not drawn) | inactive
9 | CCOC(=O)C1C(c2ccc(O)cc2)NC(=O)NC1(O)C(F)(F)F (stereo not drawn) | inactive
10 | COc1ccc(C(=O)NCC(=O)N/N=C/c2ccc([N+](=O)[O-])o2)cc1OC | 6.57 µM (active)
11 | Nc1nc(SCC(=O)Nc2cc(C(F)(F)F)ccc2Cl)[nH]c(=O)c1NC(=O)c1ccco1 | inactive
12 | Cc1cc(NC(=O)C(C)SCC(=O)Nc2ccccc2N2CCCCC2)no1 (stereo not drawn) | 8.28 µM (active)
13 | COc1ccc(OC)c(NC(=O)Cc2cccs2)c1 | inactive
14 | CCCC(C)NC(=O)C1CCN(C(=O)C2CC(=O)N(c3ccc(C)cc3)C2)CC1 (stereo not drawn) | inactive
15 | COc1cccc(C(=O)OCc2cc(=O)oc3c(C)c(C)ccc23)c1OC | inactive
16 | CCc1cc(=O)oc2c(C)c(OCC(=O)NCCN3CCOCC3)ccc12 | inactive
17 | O=C(Nc1ccc(CN2CCOCC2)cc1)c1cc(Cl)ccc1Cl | inactive
18 | CCOC(=O)C1(Cc2ccccc2C)CCCN(C(=O)CN2C(=O)CSC2=O)C1 (stereo not drawn) | inactive
19 | Cc1ccc(-c2c[n+](CC(=O)Nc3ccccc3)c3n2CCC3)cc1 | 7.38 µM (active)
20 | COc1ccccc1CNC(=O)c1ccc(CS(=O)(=O)c2ccccc2)o1 | inactive
21 | CC(=O)c1nn(-c2cccc(C(F)(F)F)c2)c(=O)[nH]c1=O | inactive
22 | CCOc1ccc(C(C)=O)cc1COC(=O)CN1C(=O)NC2(CCCC2)C1=O | 13.1 µM (active)
23 | O=C1c2oc3ccc(Br)cc3c(=O)c2C(c2cccc(F)c2)N1CCO (stereo not drawn) | inactive

Row | Structure (SMILES) | Potency
24 | O=C1Nc2ccc(Br)cc2/C1=N/N=C/C1=C(N2CCOCC2)C(=C\c2ccccc2)/CC1 | inactive
25 | CC(C)n1c(C(O)c2ccccc2)nc2ccccc21 (stereo not drawn) | inactive
26 | CC(=O)Oc1ccc(N(C(C)=O)S(=O)(=O)c2ccc3ccccc3c2)cc1Br | inactive
27 | COc1ccc(CCNS(=O)(=O)c2cc3c(cc2C)NC(=O)CO3)cc1OC | inactive
28 | Cc1nc(NNC(=O)c2ccccc2)cc(-c2ccccc2)n1 | inactive
29 | CCOC(=O)C(Cc1ccccc1)NC(=O)CCC(=O)c1ccc(OC)cc1 (stereo not drawn) | inactive
30 | COc1cc(NC(=O)CSc2ccc(-c3cccnc3)nn2)cc(OC)c1 | inactive
31 | O=C(O)c1ccccc1-c1ccccc1C(=O)NCc1cccnc1 | inactive
32 | O=C(COC(=O)c1cccc(Cl)c1)Nc1ccc2[nH]c(=O)[nH]c2c1 | inactive
33 | O=C(NCC1CCCO1)c1cc(-c2ccccc2)nc2ccccc12 (stereo not drawn) | inactive
34 | CCC(NC(=O)C1CCCC1)c1ccc(C)cc1 (stereo not drawn) | inactive
35 | C/C(=N\NC(N)=S)c1cccnc1 | inactive
36 | COCCCNC(=S)N(CCN(C)C)Cc1cc2cc3c(cc2[nH]c1=O)OCCO3 | inactive
37 | Cc1ccc(C(=O)OCC(=O)NC(=O)Cc2ccccc2)c(O)c1 | inactive
38 | Cc1cc(=O)n2nc(N3CCCC(C(=O)NCc4ccc(Cl)cc4)C3)sc2n1 (stereo not drawn) | inactive
39 | O=C(CN(c1cc(C(F)(F)F)ccc1Cl)S(=O)(=O)c1ccccc1)NCc1cccnc1 | inactive
40 | O=C1CCC(C(=O)N2CCCCO2)CN1Cc1cccc(C(F)(F)F)c1 (stereo not drawn) | inactive
41 | CC(C)(C)C(=O)Cn1c(NCCO)nc2ccccc21 | inactive
42 | O=C(CN1C(=O)NC2(CCCC2)C1=O)OCCOc1ccc(F)cc1 | inactive
43 | CCN(CC)CCCNC(=S)N(CCO)Cc1cc2cc3c(cc2[nH]c1=O)OCO3 | inactive
44 | Cc1ccc(NC(=S)Nc2ccc(F)cc2)cc1 | inactive
45 | COC(=O)c1cc(CNC(=O)CC(C)c2ccccc2)ccc1OC (stereo not drawn) | inactive
46 | COc1ccc(N2CCN(S(=O)(=O)c3ccc4c(c3)NC(=O)C(C)C(=O)N4)CC2)cc1 (stereo not drawn) | inactive

Row | Structure (SMILES) | Potency
47 | S=C(NCCc1ccccc1)N1CCn2cccc2C1c1ccncc1 (stereo not drawn) | 10.4 µM (active)
48 | COc1cc(/C=C2\SC(=S)N(Nc3ncc(C(F)(F)F)cc3Cl)C2=O)cc(OC)c1OC | inactive
49 | O=C(COC(=O)c1ncc(Cl)c(Cl)c1Cl)NNC(=O)c1ccccc1 | inactive
50 | O=C(CN1CCOC1=O)N1CCCC(Nc2ccc(F)c(F)c2)C1 (stereo not drawn) | inactive
51 | Cc1nn(CCCC(=O)NCc2ccccc2Cl)c(=O)c2nccn12 | inactive
52 | NC1=NC(=O)S/C1=C\c1ccc(O)cc1 | inactive
53 | Cc1c(CCC(=O)O)c(=O)oc2cc(OCc3ccc(Br)cc3)ccc12 | inactive
54 | CC(C)(C)c1ccc(Cn2nnc3c(=O)[nH]c(C4CCCN(C(=O)c5ccco5)C4)nc32)cc1 (stereo not drawn) | 0.828 µM (active)
55 | COCCCn1c(SCc2cccc(OC)c2)nc2cc(OC)c(OC)cc2c1=N | 2.62 µM (active)
56 | Cc1ccc(C(=O)CS(C)(=O)=O)cc1 | inactive
57 | CC(C)[C@H](NC(=O)N1CCn2c1nc1ccccc12)C(=O)NCc1ccc2c(c1)OCO2 | inactive
58 | Oc1ccc2ccccc2c1N=Nc1nccs1 | 13.1 µM (active)
59 | Cc1ccc(C(=O)O/N=C(\N)c2ccccn2)cc1Cl | inactive
60 | CCOC(=O)N1CCC(c2cc(=O)n(-c3ccccc3)[nH]2)CC1 | 9.28 µM (active)
61 | COc1cccc(N2C(=O)C3CCCN3C2c2ccc(F)cc2)c1 (stereo not drawn) | 10.4 µM (active)
62 | CC1(C)CC(=O)C2=C(C1)Nc1cc(C(=O)c3ccccc3)ccc1NC2c1ccccn1 (stereo not drawn) | inactive
63 | CC(=O)C(C)n1cnc2scc(-c3ccc(C)cc3)c2c1=O (stereo not drawn) | inactive
64 | CC(=O)N(CC(O)CO)c1c(I)c(C(=O)NCC(O)CO)c(I)c(C(=O)NCC(O)CO)c1I (stereo not drawn) | inactive and 15.1 µM (active)
65 | O=C(COC(=O)c1ccc([N+](=O)[O-])cc1Cl)NC(=O)c1ccccc1 | inactive
66 | O=C1c2ccccc2C2=Nc3ccccc3SC(c3ccccc3F)C12 (stereo not drawn) | 0.329 µM (active)
67 | CCOC(=O)c1c(NC(=O)CSc2nccc(=O)[nH]2)sc(C)c1C | inactive
68 | CCN(CC(=O)NCCCN1CCOCC1)S(=O)(=O)c1cc(Cl)ccc1Cl | inactive
